MARV entry inh: Marburg virus entry inhibition; Marburg virus pseudotype entry/binding inhibition, cell-based; Potency, µM (highest dose often 49.2 µM), actives largely listed as inhibitors; 6.5% of 18,000 active; AID 720532
LASV entry inh: Lassa virus entry inhibition. Lassa virus pseudotyped entry inhibition, cell-based qHTS. Potency, µM (top dose mostly 49.2 µM), actives largely listed as inhibitors. 4.1% of 18,000 active. AID 720533
Hits are given with their value; 0 = inactive; ? = inconclusive; - = not tested or not shown; ! = not confirmed by another sample; [ ] = another dose, or the depositor's remark. Only some compounds are listed: those with a hit (about 8% of all), similar ones and a draw of the others. The call rests on the fitted dose curve; tested in HEK293 cells.

SMILES	MARV entry inh	LASV entry inh
Cc1ccc(-c2ccc(C(=O)NCc3ccc(Cl)cc3)o2)c2ccccc12	0	?
CC(C)CN1Cc2cc(Br)ccc2Oc2ccc(Cl)cc2S1(=O)=O	?	0
CN(C)CC(O)Cn1c2ccc(Br)cc2c2cc(Br)ccc21 (stereo not given)	7.94µM	22.4µM
CC(CN1CCc2nnc(CNC(=O)c3cccc(F)c3)n2CC1)c1ccccc1 (stereo not given)	0	0
CCO[C@@H]1C[C@@]1(C=C[C@@H](C)[C@H](OC)c1ccccc1Br)C(=O)OC	0[8.59 µM]	0[8.59 µM]
NC(=NCCCCCCN=C(N)/N=C(\N)Nc1ccc(Cl)cc1)/N=C(\N)Nc1ccc(Cl)cc1	?	10µM!
COc1ccccc1N1C(=O)[C@@H]2CSCCS(=O)(=O)N2C1=O	0	0
C[C@H]1CN(C2CCCCC2)C(=O)[C@H]1CC(=O)Nc1ccccc1	0	0
CCCC[C@@H](C)/C=C(C)/C=C(\C)C(=O)NC1=C[C@@](O)(/C=C/C=C/C=C/C(=O)NC2=C(O)CCC2=O)[C@@H]2O[C@@H]2C1=O	5.6µM	16µM
CC(=O)N[C@@H](CC(C)C)C(=O)N[C@@H](CC(C)C)C(=O)N[C@H](C=O)CCCN=C(N)N	0.11µM	0
CC12C=C(C=CCCc3ccco3)C(C)(C1)[C@H](CCc1ccco1)CC2=O (stereo not given in full)	0[8.59 µM]	0[8.59 µM]
CC=Cc1cc2ccccc2c2c(C(=O)OC)c(C(=O)OC)c(C(=O)OC(C)(C)C)n12	?	0[8.59 µM]
COc1cc2c(cc1OC)C(C)NCC2 (stereo not given)	0	0
C=C(C)[C@H]1O[C@H]2CC[C@@]3(C)[C@@](O)(CC[C@H]4[C@@H]5OC(C)(C)[C@H]6C[C@@H]7C(=C)Cc8c(Cl)cc9[nH]c(c5c9c8[C@@]76O)[C@@]43C)[C@]23O[C@@H]3[C@H]1O	?	25µM
CCN1C(=O)[C@@H]2[C@H]3[C@H](O)[C@H](O)CC(=NOC[C@H]4O[C@H](c5ccccc5)C=C[C@H]4Oc4ccc(OC)cc4)[C@@H]3CC[C@H]2C1=O	0[8.59 µM]	0[8.59 µM]
CC(=O)OC[C@H]1O[C@H](CCON=C(C)CCN2CCCCc3nc(C)c(C)cc32)C=C[C@H]1OC(C)=O	0[8.59 µM]	0[8.59 µM]
CC(C)CN(C[C@@H](OP(=O)(O)O)[C@H](Cc1ccccc1)NC(=O)O[C@H]1CCOC1)S(=O)(=O)c1ccc(N)cc1	0	0
CC[C@@H]1CN2CCc3cc(OC)c(OC)cc3[C@H]2C[C@@H]1C[C@H]1NCCc2cc(OC)c(OC)cc21	?	0.32µM
COC1=CC2C(=O)C(C(c3ccccc3)C2C)C1(O)c1cccc(OC)c1 (stereo not given)	0[8.59 µM]	0[8.59 µM]
CN1CCCCC1Cn1cc(C(=O)c2cc([N+](=O)[O-])ccc2I)c2ccccc21 (stereo not given)	10µM	?
C[C@H]1CCC/C=C/[C@@H]2C[C@H](O)C[C@H]2[C@H](O)/C=C/C(=O)O1	1.12µM	1.12µM
COc1cc2ncnc(Nc3ccc4c(cnn4Cc4ccccc4)c3)c2cc1OC	?	0
CN(C)C(=O)C(CCN1CCC(O)(c2ccc(Cl)cc2)CC1)(c1ccccc1)c1ccccc1	6.3µM	25µM!
COc1ccc2ncn(-c3cc(OC(C)c4ccccc4C(F)(F)F)c(C(N)=O)s3)c2c1 (stereo not given)	0.89µM	?
CCCNC(=O)OC[C@H]1O[C@H](CCON=C2c3cc(OC)ccc3O[C@H](c3cccc(OC)c3)[C@H]2O)C=C[C@H]1Oc1ccc(OC)cc1	?	0[8.59 µM]
SMILES	MARV entry inh	LASV entry inh
C[C@]12C[C@@](C)(C=C1C=Cc1ccccc1)C(=O)C[C@H]2c1ccccc1	0[8.59 µM]	0[8.59 µM]
CC(=CCO)CCO	0[8.59 µM]	0[8.59 µM]
CN1CCN(c2cc3c(cc2F)c(=O)c(C(=O)O)cn3-c2ccc(F)cc2)CC1	0	0
CCN1/C(=C/C=C/c2sc3ccccc3[n+]2CC)Sc2ccccc21	2.8µM	2.5µM
C[C@H](O)CON1C(=O)c2ccccc2C1=O	0	0
COCCN1C(=O)NC(c2ccco2)C(C(=O)OC)=C1C (stereo not given)	0[8.59 µM]	0[8.59 µM]
C[C@H]1O[C@@H](O[C@H]2CC[C@@]3(C)[C@H](CC[C@@H]4[C@@H]3C[C@@H](O)[C@]3(C)[C@@H](C5=CC(=O)OC5)CC[C@]43O)C2)C[C@H](O)[C@@H]1O[C@H]1C[C@H](O)[C@H](O[C@H]2C[C@H](O)[C@H](O[C@@H]3O[C@H](CO)[C@@H](O)[C@H](O)[C@H]3O)[C@@H](C)O2)[C@@H](C)O1	0.28µM	0.35µM
CCCCCCCCN=C(N)c1ccc(C(=O)OCC2CCCCC2)cc1	2.8µM	13µM
COC(=O)Nc1nc2ccc(Oc3cccc(NC(=O)Nc4cc(C(F)(F)F)ccc4F)c3)cc2[nH]1	?	0
COc1cc2c3cc1Oc1cc(ccc1O)CC1c4c(cc(OC)c(O)c4Oc4ccc(cc4)CC3N(C)CC2)CC[N+]1(C)C (stereo not given)	0	0
CCOc1ccc(N=C(C)Nc2ccc(OCC)cc2)cc1	11µM	0
CC(C)ON(CC(=O)NO)S(=O)(=O)c1ccc(-c2ccccc2)cc1	0	0
N=C(N)SCCc1ccc(OCc2ccc([N+](=O)[O-])cc2)cc1	14µM	0
COc1cc2c3cc1Oc1c(OC)c(OC)cc4c1C(Cc1cccc(c1)Oc1ccc(c(O)c1)CC3N(C)CC2)N(C)CC4 (stereo not given)	0	0
CC(C)c1cc(/C=C(\C#N)C(=O)NCCCc2ccccc2)cc(C(C)C)c1O	?	25µM
CC(C)ON(C(C(=O)NO)C(C)C)S(=O)(=O)c1ccc(-c2ccccc2)cc1 (stereo not given)	6.3µM	6.3µM
C=CCCCN1C=C(C(C)=O)C(c2ccccc2)NC1=O (stereo not given)	0[8.59 µM]	0[8.59 µM]
CCOC(=O)OC[C@H]1O[C@H](C#Cc2ccccc2)C=C[C@H]1OC(=O)OCC	0[8.59 µM]	0[8.59 µM]
COC(=O)C1=C(C)N(Cc2ccccc2)C(=NCC(C)C)NC1c1ccc(Br)cc1 (stereo not given)	0[8.59 µM]	0[8.59 µM]
COc1ccc([C@]23Cc4cc(OC)c(OC)cc4[C@H](O2)C2=C(CC(C)(C)CC2=O)O3)cc1	0[8.59 µM]	0[8.59 µM]
C=CCOC(=O)C(C(C)=O)[C@@H](NC(=O)OC)c1ccco1 (stereo not given in full)	0[8.59 µM]	0[8.59 µM]
CN(C)[C@H](Cc1ccccc1)c1ccccc1	0	0
CC1=C[C@@H](COCc2ccccc2)O[C@@]2(C1)C(=O)N(Cc1ccc(Br)cc1)c1ccccc12	0[8.59 µM]	0[8.59 µM]
C[C@H](CSC(=O)c1ccccc1)C(=O)N1C[C@@H](Sc2ccccc2)C[C@H]1C(=O)O	0	0
Cc1cccc(CN2CCN(C(c3ccccc3)c3ccc(Cl)cc3)CC2)c1 (stereo not given)	7.1µM	?
N#C/C(=C\c1ccc(O)c(O)c1)C(=O)NCCCNC(=O)/C(C#N)=C/c1ccc(O)c(O)c1	0	0
O=C1C(SCCO)=C(SCCO)C(=O)c2ccccc21	3.5µM	8.9µM
CC(=O)OC[C@H]1O[C@H](C#Cc2ccccc2)C=C[C@H]1O	0[8.59 µM]	0[8.59 µM]
CO/N=C(\C(=O)N[C@@H]1C(=O)N2C(C(=O)[O-])=C(C[n+]3ccc(N)n3CCO)CS[C@H]12)c1csc(N)n1	0	0
COc1cccc(CCc2ccccc2OCC(CN(C)C)OC(=O)CCC(=O)O)c1 (stereo not given)	11.2µM	22.4µM

From PubChem
